# Out of some 5,500 compounds screened, about 2,000 (36%) were called active. About 18% were inconclusive and are not listed. This is one part of the list. Unmarked numbers belong to inactive results. Cut-off read from the data, not from the text of the source: active = normalized growth mostly below about 0.91 (no sharp cut-off); inconclusive = no clear call, values can overlap the other calls; inactive = mostly above about 0.92.
# Assay: chemical genetic growth profiling, strain panel (AID 1159580);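 note: tested at 20 µM; growth read once vehicle control cultures reached saturation at 30 °C; 1 = growth at the plate median or of vehicle wells; lower values mean less growth of the strain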
# Conditions: growth OD
smiles,measurement,setting,value
ClC1=C(Cl)C2(Cl)C3C(Cl)C=CC3C1(Cl)C2(Cl)Cl (configuration not stated),normalized growth,"S. cerevisiae deletion strains, locus YJR075W, strain HOC1, active compounds read low",1
same,normalized growth,"S. cerevisiae deletion strains, locus YKL009W, strain mrt4, active compounds read low",0.957
same,normalized growth,"S. cerevisiae deletion strains, locus YKL068W, active compounds read low",1
same,normalized growth,"S. cerevisiae deletion strains, locus YKL085W, strain MDH1 (second series), active compounds read low",0.996
same,normalized growth,"S. cerevisiae deletion strains, locus YKL085W, strain MDH1, active compounds read low",0.996
same,normalized growth,"S. cerevisiae deletion strains, locus YKL160W, strain elf1, active compounds read low",0.993
same,normalized growth,"S. cerevisiae deletion strains, locus YKL190W, strain CNB1, active compounds read low",0.989
same,normalized growth,"S. cerevisiae deletion strains, locus YKR001C, strain vps1, active compounds read low",0.965
same,normalized growth,"S. cerevisiae deletion strains, locus YKR026C, strain gcn3, active compounds read low",1.01
same,normalized growth,"S. cerevisiae deletion strains, locus YKR091W, strain srl3, active compounds read low",1.01
same,normalized growth,"S. cerevisiae deletion strains, locus YLL001W, strain dnm1, active compounds read low",1
same,normalized growth,"S. cerevisiae deletion strains, locus YLL026W, active compounds read low",1.01
same,normalized growth,"S. cerevisiae deletion strains, locus YLL041C, strain sdh2, active compounds read low",1.01
same,normalized growth,"S. cerevisiae deletion strains, locus YLR027C, strain aat2, active compounds read low",0.97
same,normalized growth,"S. cerevisiae deletion strains, locus YLR039C, strain RIC1, active compounds read low",1
same,normalized growth,"S. cerevisiae deletion strains, locus YLR058C, strain SHM2, active compounds read low",0.986
same,normalized growth,"S. cerevisiae deletion strains, locus YLR102C, strain apc9, active compounds read low",0.981
same,normalized growth,"S. cerevisiae deletion strains, locus YLR113W, strain HOG1, active compounds read low",0.938
same,normalized growth,"S. cerevisiae deletion strains, locus YLR221C, strain rsa3, active compounds read low",0.971
same,normalized growth,"S. cerevisiae deletion strains, locus YLR258W, strain gsy2, active compounds read low",0.988
same,normalized growth,"S. cerevisiae deletion strains, locus YLR262C, strain YPT6 (second series), active compounds read low",0.933
same,normalized growth,"S. cerevisiae deletion strains, locus YLR262C, strain YPT6, active compounds read low",1.01
same,normalized growth,"S. cerevisiae deletion strains, locus YLR268W, strain sec22, active compounds read low",0.985
same,normalized growth,"S. cerevisiae deletion strains, locus YLR320W, strain mms22, active compounds read low",0.965
same,normalized growth,"S. cerevisiae deletion strains, locus YLR330W, strain CHS5, active compounds read low",0.998
same,normalized growth,"S. cerevisiae deletion strains, locus YLR342W, strain FKS1 (second series), active compounds read low",0.948
same,normalized growth,"S. cerevisiae deletion strains, locus YLR342W, strain FKS1, active compounds read low",1.01
same,normalized growth,"S. cerevisiae deletion strains, locus YLR357W, strain rsc2, active compounds read low",1
same,normalized growth,"S. cerevisiae deletion strains, locus YLR370C, strain arc18, active compounds read low",0.999
same,normalized growth,"S. cerevisiae deletion strains, locus YLR371W, strain rom2, active compounds read low",0.973
same,normalized growth,"S. cerevisiae deletion strains, locus YLR384C, strain iki3, active compounds read low",1.01
same,normalized growth,"S. cerevisiae deletion strains, locus YLR418C, strain cdc73, active compounds read low",0.977
same,normalized growth,"S. cerevisiae deletion strains, locus YML016C, strain PPZ1, active compounds read low",0.992
same,normalized growth,"S. cerevisiae deletion strains, locus YML032C, strain rad52, active compounds read low",0.968
same,normalized growth,"S. cerevisiae deletion strains, locus YML120C, strain ndi1, active compounds read low",1
same,normalized growth,"S. cerevisiae deletion strains, locus YML124C, strain tub3, active compounds read low",0.978
same,normalized growth,"S. cerevisiae deletion strains, locus YMR058W, strain fet3, active compounds read low",0.998
same,normalized growth,"S. cerevisiae deletion strains, locus YMR078C, strain ctf18, active compounds read low",0.959
same,normalized growth,"S. cerevisiae deletion strains, locus YMR125W, strain sto1, active compounds read low",1.01
same,normalized growth,"S. cerevisiae deletion strains, locus YMR129W, active compounds read low",1.01
same,normalized growth,"S. cerevisiae deletion strains, locus YMR205C, strain PFK2, active compounds read low",0.947
same,normalized growth,"S. cerevisiae deletion strains, locus YMR223W, strain ubp8, active compounds read low",0.95
same,normalized growth,"S. cerevisiae deletion strains, locus YMR231W, strain pep5, active compounds read low",0.987
same,normalized growth,"S. cerevisiae deletion strains, locus YMR263W, strain SAP30, active compounds read low",0.999
same,normalized growth,"S. cerevisiae deletion strains, locus YMR307W, strain GAS1, active compounds read low",1.06
same,normalized growth,"S. cerevisiae deletion strains, locus YNL067W, strain RPL9B, active compounds read low",1
same,normalized growth,"S. cerevisiae deletion strains, locus YNL071W, strain lat1, active compounds read low",1.02
same,normalized growth,"S. cerevisiae deletion strains, locus YNL128W, strain TEP1, active compounds read low",0.987
same,normalized growth,"S. cerevisiae deletion strains, locus YNL153C, strain GIM3, active compounds read low",0.989
same,normalized growth,"S. cerevisiae deletion strains, locus YNL183C, strain NPR1, active compounds read low",0.962
same,normalized growth,"S. cerevisiae deletion strains, locus YNL209W, strain ssb2, active compounds read low",0.997
same,normalized growth,"S. cerevisiae deletion strains, locus YNL233W, strain BNI4, active compounds read low",0.978
same,normalized growth,"S. cerevisiae deletion strains, locus YNL248C, strain rpa49, active compounds read low",0.996
same,normalized growth,"S. cerevisiae deletion strains, locus YNL250W, strain rad50, active compounds read low",0.99
same,normalized growth,"S. cerevisiae deletion strains, locus YNL271C, strain bni1, active compounds read low",0.984
same,normalized growth,"S. cerevisiae deletion strains, locus YNL298W, strain CLA4, active compounds read low",0.977
same,normalized growth,"S. cerevisiae deletion strains, locus YNL307C, strain MCK1, active compounds read low",0.885 (active)
same,normalized growth,"S. cerevisiae deletion strains, locus YNL322C, strain KRE1 (second series), active compounds read low",0.982
same,normalized growth,"S. cerevisiae deletion strains, locus YNL322C, strain KRE1, active compounds read low",1
same,normalized growth,"S. cerevisiae deletion strains, locus YNR049C, strain mso1, active compounds read low",1
same,normalized growth,"S. cerevisiae deletion strains, locus YNR052C, strain pop2, active compounds read low",0.964
same,normalized growth,"S. cerevisiae deletion strains, locus YOL006C, strain TOP1, active compounds read low",0.97
same,normalized growth,"S. cerevisiae deletion strains, locus YOL012C, strain htz1",0.908
same,normalized growth,"S. cerevisiae deletion strains, locus YOL147C, strain pex11, active compounds read low",0.989
same,normalized growth,"S. cerevisiae deletion strains, locus YOR001W, strain rrp6, active compounds read low",1.01
same,normalized growth,"S. cerevisiae deletion strains, locus YOR061W, strain CKA2, active compounds read low",0.993
same,normalized growth,"S. cerevisiae deletion strains, locus YOR069W, strain VPS5, active compounds read low",0.982
same,normalized growth,"S. cerevisiae deletion strains, locus YOR070C, strain gyp1, active compounds read low",1.01
same,normalized growth,"S. cerevisiae deletion strains, locus YOR080W, strain dia2, active compounds read low",0.995
same,normalized growth,"S. cerevisiae deletion strains, locus YOR083W, strain WHI5, active compounds read low",0.974
same,normalized growth,"S. cerevisiae deletion strains, locus YOR106W, strain vam3, active compounds read low",0.942
same,normalized growth,"S. cerevisiae deletion strains, locus YOR136W, strain idh2, active compounds read low",0.963
same,normalized growth,"S. cerevisiae deletion strains, locus YOR144C, strain elg1, active compounds read low",0.977
same,normalized growth,"S. cerevisiae deletion strains, locus YOR184W, strain ser1, active compounds read low",0.886
same,normalized growth,"S. cerevisiae deletion strains, locus YOR231W, strain MKK1, active compounds read low",1.02
same,normalized growth,"S. cerevisiae deletion strains, locus YOR265W, strain rbl2, active compounds read low",1.01
same,normalized growth,"S. cerevisiae deletion strains, locus YOR270C, strain vph1, active compounds read low",0.82
same,normalized growth,"S. cerevisiae deletion strains, locus YOR290C, strain snf2, active compounds read low",0.939
same,normalized growth,"S. cerevisiae deletion strains, locus YOR316C, strain cot1, active compounds read low",0.985
same,normalized growth,"S. cerevisiae deletion strains, locus YPL051W, strain arl3, active compounds read low",0.996
same,normalized growth,"S. cerevisiae deletion strains, locus YPL055C, strain LGE1, active compounds read low",1
same,normalized growth,"S. cerevisiae deletion strains, locus YPL078C, strain atp4, active compounds read low",1
same,normalized growth,"S. cerevisiae deletion strains, locus YPL106C, strain sse1, active compounds read low",0.963
same,normalized growth,"S. cerevisiae deletion strains, locus YPL240C, strain hsp82, active compounds read low",0.999
same,normalized growth,"S. cerevisiae deletion strains, locus YPL241C, strain CIN2, active compounds read low",0.993
same,normalized growth,"S. cerevisiae deletion strains, locus YPL256C, strain CLN2, active compounds read low",1.02
same,normalized growth,"S. cerevisiae deletion strains, locus YPR119W, strain clb2, active compounds read low",0.987
same,normalized growth,"S. cerevisiae deletion strains, locus YPR141C, strain kar3, active compounds read low",0.982
same,normalized growth,"S. cerevisiae deletion strains, locus YPR163C, strain tif3, active compounds read low",0.981
same,normalized growth,"S. cerevisiae deletion strains, locus YPR167C, strain met16, active compounds read low",0.976
same,normalized growth,"S. cerevisiae deletion strains, strain wtn01, active compounds read low",0.97
same,normalized growth,"S. cerevisiae strains, strain wild type, active compounds read low",1

# Source: PubChem BioAssay AID1159580 (chemical genetic matrix, 2015)
